High-throughput results as filed in PubChem.
S16 F2sN tox: Cell viability qHTS assay in S16 Pmp22-F2sN cells | AID 1508642, 2021 | Potency, µM (titrated, usually from 57.5 µM), most hits filed as cytotoxic | actives 0.48% (n = 43,000) | S16 Pmp22-F2sN Schwann cells viability, CellTiter-Glo, 24 h; also: nearly all actives have a fitted effect of over 65% in size
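CellTiter-Glo counter-screen, qHTS, 1536-well. Cells: S16(c9) Pmp22-F2sN, 500-1,000/well in DMEM + 10% FBS. Cpd 23 nL pin transfer, 24 h, 37C/5% CO2. Read: luminescence, CCD imager.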
NTMT1 inh: Primary qHTS for Inhibitors of N-terminal methyltransferase 1 (NTMT1): MTaseGlo Assay; N-terminal Xaa-Pro-Lys N-methyltransferase 1 (Homo sapiens), Q9BV86; NTMT1 MTase-Glo SAH luminescence, purified enzyme; Potency, µM (series often up to 114 µM), hits mostly inhibitors; actives 2.5% (n = 59,000); AID 1645870, 2021; also: nearly all actives have a fitted effect of over 65% in size
GALC G270D up: A Novel Cell-Based Assay to Identify Small Molecules for B -Galactocerebrosidase. P54803. 145M-Twi-hGALC-G270D cells (Twitcher mouse brain line with human GALC G270D), HMU-beta-Gal fluorescence, 48 h. Potency, µM (top dose mostly 57.5 µM), usual class: activators. actives 0.1% (n = 45,000). AID 1159614, 2016; also: nearly all actives have a fitted effect of over 65% in size
Target sequence (P54803 whole entry G286D): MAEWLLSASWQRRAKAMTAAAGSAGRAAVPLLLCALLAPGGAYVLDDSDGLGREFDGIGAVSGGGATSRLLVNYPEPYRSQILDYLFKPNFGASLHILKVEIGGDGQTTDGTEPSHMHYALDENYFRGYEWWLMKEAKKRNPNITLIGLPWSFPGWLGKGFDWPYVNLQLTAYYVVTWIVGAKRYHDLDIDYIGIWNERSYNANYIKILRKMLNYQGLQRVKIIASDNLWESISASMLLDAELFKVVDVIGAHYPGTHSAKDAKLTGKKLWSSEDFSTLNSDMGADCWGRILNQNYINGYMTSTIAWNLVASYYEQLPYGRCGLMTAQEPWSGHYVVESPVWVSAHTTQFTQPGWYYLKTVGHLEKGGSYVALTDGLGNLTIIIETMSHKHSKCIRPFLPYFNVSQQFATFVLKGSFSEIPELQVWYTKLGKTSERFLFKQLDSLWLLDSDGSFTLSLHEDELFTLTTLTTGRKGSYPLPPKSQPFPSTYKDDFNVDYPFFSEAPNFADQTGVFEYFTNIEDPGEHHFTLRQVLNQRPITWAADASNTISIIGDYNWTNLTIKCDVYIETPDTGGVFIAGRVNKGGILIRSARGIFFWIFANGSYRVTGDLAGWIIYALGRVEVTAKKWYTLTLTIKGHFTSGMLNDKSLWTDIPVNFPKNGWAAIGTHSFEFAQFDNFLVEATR
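Brain-derived Twitcher mouse 145M-Twi cells stably expressing human GALC-G270D or wild-type GALC, treated live, then residual GALC activity read by fluorescence of HMU-b-Gal substrate (0.1 mM final) in citrate-phosphate buffer pH 5.2 with sodium taurocholate. Signal increase indicates enhancement.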
SKOV3 invasion: Primary qHTS assay for Inhibitors of ovarian cancer metastasis using an organotypic tumor microenvironment (TME) model; SKOV3ip1-GFP adhesion/invasion on 3D omental model, fluorescence; Potency, µM (top dose mostly 45.8 µM), most hits filed as inhibitors; actives 0.1% (n = 46,000); also: nearly all actives have a fitted effect of over 65% in size
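Primary human omental fibroblast/mesothelial 3D culture pre-formed 48 h. SKOV3ip1-GFP cells added with compounds (0.36-46 umol/L), incubated 2 h RT/16 h 37 C, fixed; GFP cells quantified at 488/509 nm.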
mTORC1 inh: Acumen qHTS Assay for Inhibitors of the mTORC1 Signaling Pathway in MEF (Tsc2-/-, p53-/-) Cells: Sytravon; Tsc2-/- p53-/- MEF, phospho-rpS6 immunofluorescence/PI, 24 h; actives 0.78% (n = 44,000); Potency, µM (titrated, usually from 38.3 µM), actives largely listed as inhibitors; also: nearly all actives have a fitted effect of over 50% in size
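Readout is phospho-S6 Alexa 488 signal normalized to PI per well, reported as % active cells with thresholds set from rapamycin (7.5 nM) and DMSO controls. Cells: Tsc2-/-, p53-/- MEFs, 24 hrs compound at 37 C; PI cell number serves as viability.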
PMP22 txn: Cell-based coincidence reporter assay to measure PMP22 gene transcription in S16 Pmp22-F2sN cells - Primary screen. S16 Pmp22-F2sN Schwann cells (luciferase reporters placed in the Pmp22 gene), FLuc/NLuc coincidence luminescence, 24 h. Potency, µM (doses to about 57.5 µM), actives largely listed as inhibitors. actives 2% (n = 43,000). AID 1508649, 2021; active = clear falling dose curves in both reporters; inconclusive = both reporters move, but less clearly or upward; inactive = either reporter flat; the % is the NLuc reporter signal
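S16 Schwann cells carrying FLuc/NLuc coincidence reporter in the Pmp22 3' UTR treated with compound 24 h at 37C; FLuc then NLuc luminescence read sequentially by dual-luciferase reagents.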
A number is an active result; - = inactive; ? = inconclusive; . = no result given; ! = a repeat was not active; [ ] = another dose, or the depositor's remark. Rows were chosen to be rich in hits. Some 3.6% of all compounds tested hit in one or more screens of this group. Unless noted, calls follow the shape of the dose curve; as a rule, active = well fitted curve in the direction sought with a large enough effect; inconclusive = small, poorly fitted or top-dose-only effect, or another doubt; inactive = no such curve, though single readings can be large; an effect the other way counts as inactive or inconclusive.

SMILES	S16 F2sN tox	NTMT1 inh	GALC G270D up	SKOV3 invasion	mTORC1 inh	PMP22 txn
Cc1ccc(-c2ccc(CCC(=O)O)n2-c2cccc(O)c2)cc1	-	79µM	-	-	-	?
COc1ccc(-c2c(C)c3ccc(O)c(CN4CCCC(C)C4)c3oc2=O)cc1OC (stereo not given)	-	-	20µM	-	-	-
CCOc1ccc2ncc3c(-c4cccc(OC)c4)nn(-c4ccccc4)c3c2c1	-	89µM	-	-	-	?
Cn1cc(C(=O)O)c(=O)c2cc(S(=O)(=O)N3CCOCC3)ccc21	14µM	-	-	-	-	?
CCOc1ccc(C2CC(=O)c3c([nH]c(C(=O)OCCOc4ccccc4)c3C)C2)cc1 (stereo not given)	28µM	-	-	-	-	?
COc1cc(Cl)c(C)cc1NC(=O)C(OC(=O)CNC(=O)c1ccccc1)c1ccccc1 (stereo not given)	.	-	.	.	.	.
COc1cc(Nc2ncc3c(n2)-c2ccc(Cl)cc2C(c2c(F)cccc2OC)=NC3)ccc1C(=O)O	.	?	.	-	.	.
COc1ccc(-c2cc3ccc(O)c(CN4CCCC(C)C4)c3oc2=O)cc1OC (stereo not given)	-	-	22µM	-	-	-
C=C1CO[C@@]2(O[C@H]3CC4C5CC=C6C[C@@H](O)C[C@@H](O[C@@H]7OC[C@H](O)[C@H](O[C@@H]8OC[C@@H](O)[C@H](O)[C@H]8O)[C@H]7O[C@@H]7O[C@@H](C)[C@H](OC(C)=O)[C@@H](OC(C)=O)[C@H]7OC(C)=O)[C@]6(C)C5CC[C@]4(C)[C@@H]3[C@@H]2C)[C@@H](O)[C@H]1OC1OC(C)C(O)C(O)C1O (stereo not given in full)	.	-[6.45 µM]	.	.	.	.
Cc1ccc(S(=O)(=O)N2CCN(c3nc(-c4ccco4)nc4ccccc34)CC2)cc1	.	-	.	.	.	.
COc1ccc(S(=O)(=O)N(CC(=O)Nc2cc(C)ccc2OC)Cc2ccccc2)cc1	-	2.5µM	-	-	-	?
Cc1ccc(CNS(=O)(=O)c2ccc3c(c2)CCN3S(C)(=O)=O)cc1	-	50.1µM	-	-	-	-
Cc1cccn2c(=O)c3cc(C(=O)NCC(C)C)sc3nc12	-	-	4µM	-	-	-
Cc1ccc(S(=O)(=O)c2nnn3c2nc(NCc2ccc(F)cc2)c2sccc23)cc1	-	89.1µM	-	-	-	?
C#CCN1C(=O)C(O)(CC(=O)c2ccc(OC)c(OC)c2)c2cc(Br)ccc21 (stereo not given)	?	-	-	?	5.2µM	?
Cn1nnnc1SCCCNCc1cc(Br)ccc1OCc1ccccc1	?	?	-	-	-	?
O=C(NC1CCN(Cc2ccccc2)CC1)c1ccc(Cn2c(=O)c3ccccc3n(Cc3ccccc3)c2=O)cc1	-	79µM	-	-	-	-
CCc1c[nH]c2ncnc(N3CC[C@](N)(CNC(=O)c4ccc(F)cc4F)C3)c12	.	-	.	.	.	.
O=C(Nc1cccc([N+](=O)[O-])c1)c1cccc(S(=O)(=O)N2CCCCCC2)c1	.	-	.	.	.	.
Cc1nc(C2=NC(c3ccccc3Cl)C3=C(CCCC3=O)N2)cs1 (stereo not given)	.	-	.	.	.	.
COC(=O)C1=C(c2ccccc2)c2ccccc2S(=O)(=O)N1CC(=O)Nc1cccc(C(C)=O)c1	-	79µM	-	-	-	?
C=CC(=O)N1CCC[C@H](n2c(=O)n(-c3ccc(Oc4ccccc4)cc3)c3c(N)ncnc32)C1	.	89µM	.	.	.	.
CCCN(CCC)C(=O)c1cc2c(=O)n3cccc(C)c3nc2s1	?	-	20µM	-	-	-
O=C1c2ccccc2C(=O)N1c1cccc(Cl)c1	.	-	.	.	.	.
C=CC(=O)N1CC(N2CCN(C(=O)CNc3cc(C4(C)CC4)c(Cl)cc3O)CC2)C1	.	-	.	.	.	.
SMILES	S16 F2sN tox	NTMT1 inh	GALC G270D up	SKOV3 invasion	mTORC1 inh	PMP22 txn
CC1(C)CC[C@]2(C(=O)O[C@@H]3O[C@H](CO[C@@H]4O[C@H](CO[C@@H]5O[C@H](CO)[C@H](O)[C@H](O)[C@H]5O)[C@@H](O)[C@H](O)[C@H]4O)[C@@H](O)[C@H](O[C@@H]4O[C@H](CO)[C@@H](O)[C@H](O)[C@H]4O)[C@H]3O)[C@H](O)C[C@]3(C)C(=CCC4[C@@]5(C)CC[C@H](O[C@@H]6OC[C@@H](O)[C@H](O)[C@H]6O)[C@@](C)(C(=O)O)C5CC[C@]43C)[C@@H]2C1 (stereo not given in full)	.	-[6.45 µM]	.	.	.	.
CN(C)c1ccc(NC(=O)CCSc2nc(-c3ccco3)cc(C(F)(F)F)n2)cc1	-	-	-	-	-	-
Nc1nc(=O)n([C@H]2C[C@H](O)[C@@H](CO)O2)cc1F	.	-	.	-	.	.
CC(C)Cc1ccc(S(=O)(=O)N2CCC(c3ccncc3)CC2)cc1	?	?	-	?	18.5µM	?
O=C(NCCc1ccccc1)c1ccc(Cn2c(SCc3ccccc3F)nc3cccnc32)cc1	?	89µM	-	-	-	?
CCSc1ncc(Cl)c(C(=O)Nc2sc3c(c2C(=O)NC)CCCC3)n1	-	-	-	-	-	-
CCN1CCN(c2cc(C)c3cc(NC(=O)/C=C/c4cccc(OC)c4OC)ccc3n2)CC1	?	-	-	?	?	-
Cc1cc(OCCCS(C)(=O)=O)cc(C)c1-c1cccc(COc2ccc3c(c2)OC[C@H]3CC(=O)O)c1	.	79µM!	.	-	.	.
COc1ccc(CNC(=O)Nc2ccc3c(c2)N(C)C(=O)c2ccccc2S3)cc1OC	?	-	-	-	-	-
Cc1cccc(Nc2nc(-c3ccccc3)c3cc(C)ccc3n2)c1	?	-	-	-	-	-
O=c1cc(-c2ccccc2)oc2cc(O)c(O)c(O)c12	.	28µM!	.	-	.	.
Cc1cccc(-n2cnc3cc(C(=O)N4CCC(N5CCOCC5)CC4)ccc32)c1	.	-	.	.	.	.
C#CCCCn1cc(-c2cccc3c2N[C@@H](C)CC(=O)N3)cn1	.	-	.	.	.	.
Cc1ccc(OCCn2c(CCNC(=O)c3ccc(C#N)cc3)nc3ccccc32)cc1	.	-	.	.	.	.
N#Cc1ccccc1Cn1c(=O)n(Cc2ccc(C(=O)NC3CCN(Cc4ccccc4)CC3)cc2)c(=O)c2ccccc21	-	?	-	-	-	?
COCCCNC(=O)Cn1c(=O)n(Cc2ccc(C(=O)NCc3ccc(C)cc3)cc2)c(=O)c2ccccc21	-	79µM	-	-	-	-
COc1ccc(C(=O)CSc2nc(C)cc(C)c2C(=O)Nc2ccccc2C)cc1	?	2.82µM	-	-	-	?
CCCN(CCC)CCCNC(=O)c1cc2c(-c3ccc(Cl)cc3)nn(C)c2s1	?	?	-	?	13µM	?
Cc1cc(C)n2ncc(C(=O)Nc3ccc(C#N)cc3)c2n1	.	-	.	.	.	.
COc1cc2ncnc(Nc3ccc(O)c(Br)c3)c2cc1OC	.	40µM	.	.	.	.
COc1ccc(CNC(=O)Cn2c(=O)nc(-c3ccccc3F)c3cc(Cl)ccc32)cc1	-	-	-	11.2µM	-	?
c1ccc2c(-c3cnn4cc(-c5ccc(N6CCNCC6)cc5)cnc34)ccnc2c1	.	56µM!	.	23µM	.	.
CC#CC(=O)N1CC[C@@H](n2c(=O)n(-c3ccc(Oc4ccccc4)cc3)c3c(N)ncnc32)C1	.	71µM	.	.	.	.
Nc1ccccc1NC(=O)c1ccc(CNc2nccc(-c3cccnc3)n2)cc1	.	-	.	-	.	.
CN1CCN(Cc2ccc(NC(=O)Cc3ccc(Oc4cc(NC(=O)C5CC5)ncn4)cc3)cc2C(F)(F)F)CC1	.	-	.	.	.	.
Cc1cncn1CCc1nc2c3ccccc3nc(SCC(=O)Nc3cccc(Cl)c3)n2n1	28.2µM	-	-	?	?	?
